The record followed here is PubChem BioAssay (EPA / NIEHS).

As a reminder, the AC50 is the concentration at which the activity in the assay is half-maximal.

The structures appear in SMILES notation. Values joined by “and” are separate entries in the source; they are usually repeats but may differ in a detail not shown here. Equal values may be shown once. Results filed as inconclusive are left out. Active and inactive are the calls of the source. Rule for the calls, unless noted: active = hit-call score of the fitted dose curve at least 0.9, where 1 is the maximum; inactive = score below 0.9.

The target of experiment [1] is Paired box protein Pax-6 (Homo sapiens) (UniProt P26367). As to the kind of experiment: ATG_Pax6_CIS: Attagene CIS-FACTORIAL HepG2 Assay for human Paired Box 6 (PAX6) (AID 2282956). The note with it: HepG2 CIS-FACTORIAL PAX6 reporter transcription, RNA readout; actives raise or lower the signal. An outline of the steps:
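HepG2 cells transiently transfected with cis-promoter-driven multiplexed reporter units sensing endogenous transcription factor activity; 24 h chemical exposure. Reporter mRNA quantified by RT-PCR, 6-FAM labelling, HpaI digestion and capillary electrophoresis; bidirectional fit versus DMSO baseline.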

A short description of experiment [2]: ATG_PXRE_CIS: Attagene CIS-FACTORIAL HepG2 Assay for human Pregnane X Receptor Element (PXRE) (AID 2282957). The note with it: HepG2 Attagene CIS-FACTORIAL PXRE reporter, mRNA; actives raise or lower the signal. An outline of the steps: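 Cis-element reporter mRNA in human hepatoma HepG2 cells is measured 24 h post-dosing by RT-PCR, primer-extension labeling and capillary electrophoresis; gain or loss of signal is fitted relative to DMSO.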

The nature of experiment [3]: ATG_RORE_CIS: Attagene CIS-FACTORIAL HepG2 Assay for human RAR-related Orphan Receptor Element (RORE) (AID 2282959). The note with it: HepG2 Attagene cis-factorial RORE reporter, mRNA; actives raise or lower the signal. An outline of the steps:
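Fluorescence intensity of reporter-specific cDNA fragments, separated by capillary electrophoresis, gives the signal. Source: HepG2 liver cells transiently transfected with cis-element reporters and exposed 24 h; DMSO-normalized bidirectional fit.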

A short description of experiment [4]: ATG_Sox_CIS: Attagene CIS-FACTORIAL HepG2 Assay for human SRY-box transcription factor (SOX) (AID 2282960). The note with it: HepG2 Attagene cis-factorial SOX reporter, mRNA; actives raise or lower the signal. An outline of the steps:
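After 24 h of chemical treatment, transfected HepG2 reporter cells are lysed for total RNA. Transcript levels come from RT-PCR with labelled primer extension and capillary electrophoresis, analysed bidirectionally versus DMSO.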

Experiment [5] deals with Transcription factor Sp1 (Homo sapiens) (UniProt P08047). As to the kind of experiment: ATG_Sp1_CIS: Attagene CIS-FACTORIAL HepG2 Assay for human Specificity Protein 1 (Sp1) (AID 2282961). The note with it: HepG2 Sp1 cis-reporter transcription, actives raise or lower the signal. An outline of the steps: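 Sp1-driven reporter mRNA, read as capillary electrophoresis fluorescence after RT-PCR, in transiently transfected HepG2 cells dosed for 24 h; signal change in either direction relative to DMSO.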

Experiment [6] can be described thus: ATG_SREBP_CIS: Attagene CIS-FACTORIAL HepG2 Assay for human Sterol Regulatory Element Binding (SREBP) (AID 2282962). The note with it: HepG2 Attagene cis-factorial SREBP reporter, mRNA; actives raise or lower the signal. In a few lines:
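HepG2 cells transiently transfected with multiplexed cis-promoter reporter units sensing endogenous transcription factors; reporter mRNA measured 24 h after dosing by RT-PCR, 6-FAM labeling, HpaI digestion and capillary electrophoresis. Bidirectional fit versus DMSO.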

The target of experiment [7] is Signal transducer and activator of transcription 3 (Homo sapiens) (UniProt P40763). As to the kind of experiment: ATG_STAT3_CIS: Attagene CIS-FACTORIAL HepG2 Assay for human Signal Transducer and Activator of Transcription 3 (STAT3) (AID 2282963). The note with it: HepG2, Attagene cis-factorial STAT3 reporter transcription; actives raise or lower the signal. In a few lines:
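Endogenous STAT3-responsive cis-element activity was read in transiently transfected HepG2 cells after 24 h treatment. Reporter transcripts were quantified via RT-PCR and capillary electrophoresis, with DMSO as negative control and bidirectional curve fitting.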

Experiment [8] in a line: ATG_TCF_b_cat_CIS: Attagene CIS-FACTORIAL HepG2 Assay for human T-Cell-Factor with beta-catenin (TCF/b-cat) (AID 2282965). The note with it: HepG2 TCF/beta-catenin cis-reporter transcription, actives raise or lower the signal. An outline of the steps: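 Endogenous transcription factor activity is captured through cis-promoter reporter constructs transiently introduced into human HepG2 liver cells. Induced reporter mRNA is measured after 24 h and fitted bidirectionally relative to DMSO.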

Experiment [9] in a line: ATG_TAL_CIS: Attagene CIS-FACTORIAL HepG2 Assay for human TAL Basal Promoter (AID 2282966).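 Note: background control endpoint measuring basal TAL promoter reporter mRNA not a specific factor.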 The note with it: HepG2 Attagene cis-factorial TAL promoter reporter; actives raise or lower the signal. An outline of the steps:
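In this cell-based multiplex, HepG2 liver cells bearing cis-promoter reporter constructs are dosed for 24 hours. Total RNA is reverse-transcribed and amplified, labelled fragments are sized by capillary electrophoresis, and signal changes are fitted bidirectionally versus DMSO.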

The nature of experiment [10]: ATG_TGFb_CIS: Attagene CIS-FACTORIAL HepG2 Assay for human Transforming Growth Factor (TGF) (AID 2282967). The note with it: HepG2 Attagene CIS TGFb reporter, mRNA transcription; actives raise or lower the signal. An outline of the steps: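 Transcript-level reporter readout: HepG2 transfectants, 24 h exposure, RNA to cDNA, reporter-specific PCR, fluorescent primer extension, capillary sizing against ROX standards. Gain- or loss-of-signal relative to DMSO.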

Experiment [11] concerns the target Nuclear receptor subfamily 1 group I member 3 (Homo sapiens) (UniProt Q14994). As to the kind of experiment: ATG_CAR_TRANS: Attagene TRANS-FACTORIAL HepG2 Assay for human Constitutive Androstane Receptor (CAR) (AID 2282969; active = hit-call score of the fitted dose curve at least 0.9, where 1 is the maximum;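 note: activators raise reporter mRNA above DMSO so AC50 marks induction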). The note with it: HepG2 Attagene TRANS-FACTORIAL CAR reporter. In a few lines:
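Readout is reporter mRNA induction, quantified by fluorescent primer extension and capillary electrophoresis after RT-PCR. Cells were HepG2 transiently carrying chimeric NR-Gal4 constructs with GAL4-UAS reporters, treated for 24 h; activity scored upward from DMSO.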

Experiment [12] deals with Estrogen receptor (Homo sapiens) (UniProt P03372). As to the kind of experiment: ATG_ERa_TRANS: Attagene TRANS-FACTORIAL HepG2 Assay for human Estrogen Receptor alpha (ERa) (AID 2282970; active = hit-call score of the fitted dose curve at least 0.9, where 1 is the maximum). The note with it: HepG2 Attagene TRANS ERa GAL4 reporter, mRNA. In a few lines:
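After 24 h of compound treatment, RNA from HepG2 cells bearing transfected GAL4-UAS reporter constructs is converted to cDNA, amplified and fluorescently labelled. Capillary electrophoresis resolves the ERa-linked reporter; DMSO serves as negative control.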

Experiment [13] concerns the target X-box-binding protein 1 (Homo sapiens) (UniProt P17861). As to the kind of experiment: ATG_Xbp1_CIS: Attagene CIS-FACTORIAL HepG2 Assay for human X-box Binding Protein 1 (XBP1) (AID 2282972). The note with it: HepG2 XBP1 cis-element reporter, Attagene multiplex; actives raise or lower the signal. In a few lines: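 HepG2 cells transiently transfected with multiple cis-element reporter units report endogenous TF activity; 24 h exposure, then reporter mRNA measured by RT-PCR, 6-FAM labelling, HpaI digestion and capillary electrophoresis. Bidirectional fitting versus DMSO.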

Experiment [14] can be described thus: ATG_Hpa5_TRANS: Attagene TRANS-FACTORIAL HepG2 Assay for human GAL4-Hpa5 Hepatocyte Transcription Factor Basal Promoter (AID 2282975; active = hit-call score of the fitted dose curve at least 0.9, where 1 is the maximum;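 note: hits are increases in reporter mRNA over DMSO baseline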). The note with it: HepG2 Attagene GAL4-Hpa5 transcription reporter. In a few lines: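 Basal-promoter GAL4 background control within the HepG2 trans-factorial panel of transiently transfected reporter units. Reporter mRNA is measured 24 h after dosing by RT-PCR and capillary electrophoresis, fitted for gain of signal versus DMSO.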

Experiment [15] can be described thus: ATG_VDRE_CIS: Attagene CIS-FACTORIAL HepG2 Assay for human Vitamin D Receptor Element (VDRE) (AID 2282968). The note with it: HepG2 VDRE cis-reporter transcription, actives raise or lower the signal. An outline of the steps: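 Reporter mRNA induction, quantified by capillary electrophoresis of fluorescently labelled RT-PCR products, was read 24 h after dosing HepG2 cells carrying transiently transfected cis-regulated reporter units; gain or loss relative to DMSO.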

The target in experiment [16] is Steroid hormone receptor ERR1 (Homo sapiens) (UniProt P11474). As to the kind of experiment: ATG_ERRa_TRANS: Attagene TRANS-FACTORIAL HepG2 Assay for human Estrogen-Related Receptor alpha (ERRa) (AID 2282971; active = hit-call score of the fitted dose curve at least 0.9, where 1 is the maximum). The note with it: HepG2 Attagene TRANS reporter, ERRa transactivation. An outline of the steps: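 Transfected HepG2, 24 h dosing, ERRa-Gal4 chimera driving GAL4-UAS reporter. Readout: reporter mRNA via RT-PCR plus capillary electrophoresis (fluorescence). Positive direction vs DMSO control.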

Experiment [17] deals with Androgen receptor (Homo sapiens) (UniProt P10275). As to the kind of experiment: ATG_AR_TRANS: Attagene TRANS-FACTORIAL HepG2 Assay for human Androgen Receptor (AR) (AID 2282973; active = hit-call score of the fitted dose curve at least 0.9, where 1 is the maximum). The note with it: HepG2 Attagene TRANS-FACTORIAL AR reporter transcription. An outline of the steps: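 Readout is reporter transcript abundance, quantified by fluorescent RT-PCR products separated on capillary electrophoresis. Human HepG2 liver cells carried transiently transfected NR-Gal4 chimera plus GAL4-UAS reporter constructs and were dosed for 24 h; activity scored upward versus DMSO.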

A short description of experiment [18]: ATG_TA_CIS: Attagene CIS-FACTORIAL HepG2 Assay for human TA Basal Promoter (AID 2282964). The note with it: HepG2 Attagene CIS-factorial TA basal promoter reporter; actives raise or lower the signal. In a few lines: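 Multiplexed mRNA reporter assay, HepG2, 24 h. Reporter cDNA amplified, 6-FAM primer-extended, HpaI-cut, CE-sized; DMSO = negative control and baseline.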

Chain of X-box-binding protein 1 (Homo sapiens) (P17861 whole entry, looked up): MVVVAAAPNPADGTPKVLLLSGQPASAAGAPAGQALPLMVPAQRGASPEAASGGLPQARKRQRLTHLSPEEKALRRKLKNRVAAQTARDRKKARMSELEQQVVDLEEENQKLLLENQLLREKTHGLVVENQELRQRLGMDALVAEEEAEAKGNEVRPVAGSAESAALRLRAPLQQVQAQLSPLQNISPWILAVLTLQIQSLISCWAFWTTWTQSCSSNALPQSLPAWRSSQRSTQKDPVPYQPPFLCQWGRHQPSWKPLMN
Chain of Estrogen receptor (Homo sapiens) (P03372 whole entry, looked up, the tested form may be a part): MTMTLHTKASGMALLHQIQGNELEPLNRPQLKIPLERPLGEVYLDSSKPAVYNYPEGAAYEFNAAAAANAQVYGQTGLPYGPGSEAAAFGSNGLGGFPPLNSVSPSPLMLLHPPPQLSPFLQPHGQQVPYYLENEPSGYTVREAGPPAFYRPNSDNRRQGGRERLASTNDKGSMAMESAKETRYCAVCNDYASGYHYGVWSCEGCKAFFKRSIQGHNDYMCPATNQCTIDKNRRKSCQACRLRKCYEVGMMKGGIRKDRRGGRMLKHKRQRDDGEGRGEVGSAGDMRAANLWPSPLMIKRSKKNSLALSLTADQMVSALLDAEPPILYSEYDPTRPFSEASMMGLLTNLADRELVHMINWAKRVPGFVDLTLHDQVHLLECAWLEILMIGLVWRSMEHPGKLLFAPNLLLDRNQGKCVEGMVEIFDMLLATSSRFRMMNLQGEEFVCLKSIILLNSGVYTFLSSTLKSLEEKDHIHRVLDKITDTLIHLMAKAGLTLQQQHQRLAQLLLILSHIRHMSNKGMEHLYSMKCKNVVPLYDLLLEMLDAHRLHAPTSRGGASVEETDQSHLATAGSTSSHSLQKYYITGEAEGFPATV
Chain of Signal transducer and activator of transcription 3 (Homo sapiens) (P40763 whole entry, looked up): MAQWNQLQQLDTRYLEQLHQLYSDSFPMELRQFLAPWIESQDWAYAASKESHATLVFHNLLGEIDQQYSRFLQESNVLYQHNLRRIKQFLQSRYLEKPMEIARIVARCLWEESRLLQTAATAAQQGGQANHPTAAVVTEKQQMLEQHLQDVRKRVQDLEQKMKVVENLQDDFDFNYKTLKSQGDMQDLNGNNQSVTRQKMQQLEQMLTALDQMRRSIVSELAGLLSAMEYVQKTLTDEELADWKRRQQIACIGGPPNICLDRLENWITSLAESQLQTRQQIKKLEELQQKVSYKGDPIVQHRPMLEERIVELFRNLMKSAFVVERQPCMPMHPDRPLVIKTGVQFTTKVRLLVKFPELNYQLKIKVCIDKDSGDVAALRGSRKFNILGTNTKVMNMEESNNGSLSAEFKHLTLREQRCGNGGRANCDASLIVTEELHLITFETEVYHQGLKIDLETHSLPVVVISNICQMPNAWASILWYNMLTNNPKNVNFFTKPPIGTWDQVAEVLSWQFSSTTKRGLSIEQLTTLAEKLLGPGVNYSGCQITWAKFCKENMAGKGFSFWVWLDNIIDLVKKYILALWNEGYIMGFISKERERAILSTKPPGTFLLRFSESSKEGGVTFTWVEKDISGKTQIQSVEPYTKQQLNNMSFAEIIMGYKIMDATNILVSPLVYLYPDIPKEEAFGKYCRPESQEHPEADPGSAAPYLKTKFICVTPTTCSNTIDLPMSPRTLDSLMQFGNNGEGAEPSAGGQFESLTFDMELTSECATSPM
Chain of Paired box protein Pax-6 (Homo sapiens) (P26367 whole entry, looked up): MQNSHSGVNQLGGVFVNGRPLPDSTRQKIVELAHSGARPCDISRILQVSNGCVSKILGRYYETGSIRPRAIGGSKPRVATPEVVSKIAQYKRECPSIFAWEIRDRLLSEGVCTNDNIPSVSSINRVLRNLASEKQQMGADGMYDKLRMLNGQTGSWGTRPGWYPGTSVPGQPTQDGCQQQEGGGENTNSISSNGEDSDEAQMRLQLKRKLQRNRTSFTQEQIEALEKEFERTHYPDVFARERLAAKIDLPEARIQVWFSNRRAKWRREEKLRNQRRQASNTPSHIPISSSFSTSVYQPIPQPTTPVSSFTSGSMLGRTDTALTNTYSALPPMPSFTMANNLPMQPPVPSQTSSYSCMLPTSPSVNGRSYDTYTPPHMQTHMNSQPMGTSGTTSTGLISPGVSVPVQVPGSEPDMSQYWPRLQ
Chain of Transcription factor Sp1 (Homo sapiens) (P08047 whole entry, looked up): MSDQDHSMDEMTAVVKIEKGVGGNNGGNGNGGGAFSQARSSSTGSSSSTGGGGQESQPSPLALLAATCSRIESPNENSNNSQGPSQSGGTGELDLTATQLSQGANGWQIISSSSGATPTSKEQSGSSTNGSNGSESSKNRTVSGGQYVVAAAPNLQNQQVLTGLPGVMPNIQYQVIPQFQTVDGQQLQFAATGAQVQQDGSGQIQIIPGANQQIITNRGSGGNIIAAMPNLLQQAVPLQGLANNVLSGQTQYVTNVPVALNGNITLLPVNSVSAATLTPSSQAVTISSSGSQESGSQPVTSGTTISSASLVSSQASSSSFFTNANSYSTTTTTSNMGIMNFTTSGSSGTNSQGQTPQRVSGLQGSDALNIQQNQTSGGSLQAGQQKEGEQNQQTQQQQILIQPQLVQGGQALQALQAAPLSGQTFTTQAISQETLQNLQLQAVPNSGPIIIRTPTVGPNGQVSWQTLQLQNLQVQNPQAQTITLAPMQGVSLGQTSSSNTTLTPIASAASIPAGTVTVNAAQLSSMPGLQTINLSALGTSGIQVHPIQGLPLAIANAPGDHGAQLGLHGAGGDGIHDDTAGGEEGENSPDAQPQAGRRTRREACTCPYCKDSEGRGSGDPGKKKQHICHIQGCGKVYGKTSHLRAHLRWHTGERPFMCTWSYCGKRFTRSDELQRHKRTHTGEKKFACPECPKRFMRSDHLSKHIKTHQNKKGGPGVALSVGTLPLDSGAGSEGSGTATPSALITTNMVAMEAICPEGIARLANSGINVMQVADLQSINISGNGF
Chain of Steroid hormone receptor ERR1 (Homo sapiens) (P11474 whole entry, looked up, the tested form may be a part): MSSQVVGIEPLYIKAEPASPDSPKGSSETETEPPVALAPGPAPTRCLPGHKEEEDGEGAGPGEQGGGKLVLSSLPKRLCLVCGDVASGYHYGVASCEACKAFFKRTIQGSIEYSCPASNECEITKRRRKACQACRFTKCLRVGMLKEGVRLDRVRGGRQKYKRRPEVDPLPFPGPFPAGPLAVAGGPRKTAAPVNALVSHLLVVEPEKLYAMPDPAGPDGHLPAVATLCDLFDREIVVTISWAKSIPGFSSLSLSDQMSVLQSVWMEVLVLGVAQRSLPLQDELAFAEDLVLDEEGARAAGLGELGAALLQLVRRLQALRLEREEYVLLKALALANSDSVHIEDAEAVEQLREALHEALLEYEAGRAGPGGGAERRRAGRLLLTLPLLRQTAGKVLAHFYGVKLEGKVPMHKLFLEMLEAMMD
Chain of Nuclear receptor subfamily 1 group I member 3 (Homo sapiens) (Q14994 whole entry, looked up, the tested form may be a part): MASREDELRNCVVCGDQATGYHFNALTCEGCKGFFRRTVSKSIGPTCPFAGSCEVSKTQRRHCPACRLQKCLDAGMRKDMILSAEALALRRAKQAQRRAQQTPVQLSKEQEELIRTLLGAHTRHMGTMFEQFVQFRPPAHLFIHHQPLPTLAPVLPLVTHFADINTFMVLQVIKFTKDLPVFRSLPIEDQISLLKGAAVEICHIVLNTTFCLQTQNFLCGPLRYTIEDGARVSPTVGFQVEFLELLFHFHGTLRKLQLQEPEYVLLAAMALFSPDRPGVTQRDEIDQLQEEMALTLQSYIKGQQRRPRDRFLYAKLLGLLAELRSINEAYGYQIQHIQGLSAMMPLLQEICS
Chain of Androgen receptor (Homo sapiens) (P10275 whole entry, looked up, the tested form may be a part): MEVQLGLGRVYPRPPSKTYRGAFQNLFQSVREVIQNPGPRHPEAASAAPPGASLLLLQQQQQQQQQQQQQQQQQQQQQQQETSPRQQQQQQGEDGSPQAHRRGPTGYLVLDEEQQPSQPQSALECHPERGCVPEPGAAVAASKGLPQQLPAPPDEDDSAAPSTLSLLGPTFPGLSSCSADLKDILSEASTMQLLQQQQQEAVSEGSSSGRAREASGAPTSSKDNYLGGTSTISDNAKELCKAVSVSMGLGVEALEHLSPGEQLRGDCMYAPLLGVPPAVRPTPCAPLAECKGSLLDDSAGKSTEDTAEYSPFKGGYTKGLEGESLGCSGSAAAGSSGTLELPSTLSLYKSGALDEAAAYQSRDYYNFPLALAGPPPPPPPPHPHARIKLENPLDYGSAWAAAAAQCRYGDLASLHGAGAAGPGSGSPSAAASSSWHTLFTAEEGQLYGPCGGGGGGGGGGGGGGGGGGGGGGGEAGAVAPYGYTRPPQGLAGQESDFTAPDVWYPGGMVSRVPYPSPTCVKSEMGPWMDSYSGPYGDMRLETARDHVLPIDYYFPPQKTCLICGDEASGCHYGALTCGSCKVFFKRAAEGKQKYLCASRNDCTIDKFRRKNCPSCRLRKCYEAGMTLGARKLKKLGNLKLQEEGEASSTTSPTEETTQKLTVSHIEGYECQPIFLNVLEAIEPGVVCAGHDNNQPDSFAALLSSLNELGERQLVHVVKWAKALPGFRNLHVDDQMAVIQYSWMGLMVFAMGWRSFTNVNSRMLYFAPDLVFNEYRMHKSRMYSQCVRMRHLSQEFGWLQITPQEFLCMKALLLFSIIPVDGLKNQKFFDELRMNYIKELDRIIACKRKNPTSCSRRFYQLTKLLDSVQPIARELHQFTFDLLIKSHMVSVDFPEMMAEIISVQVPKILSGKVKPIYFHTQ

With `C#CCOS(=O)OC1CCCCC1Oc1ccc(C(C)(C)C)cc1` (stereo unspecified), the result in experiment [1], in [5], in experiment [6], in experiment [7], in experiment [8] and in experiment [9] was inactive. The outcome in [10], in experiment [11], in experiment [12], in experiment [13] and in experiment [14] was inactive. For the same compound, the AC50 is 0.661 µM (active) in experiment [2], 2.4 µM (active) in [3] and 4.22 µM (active) in experiment [4].

As to `COC(=O)N(OC)c1ccccc1COc1ccn(-c2ccc(Cl)cc2)n1`, the call in [1], in [4], in experiment [5], in experiment [7], in experiment [8] and in experiment [9] was inactive. In addition, the outcome in [10], in experiment [11], in experiment [12], in experiment [16], in experiment [13] and in [14] was inactive. Moreover, the concentration at half-maximal activity (AC50) in [2] is 1.28 µM (active); in experiment [3] it was 2.2 µM (active); in experiment [15] it was 1.35 µM (active).

Turning to `CCNc1nc(Cl)nc(NCC)n1`, the compound was classed as inactive in [1], in [3], in experiment [4], in experiment [5], in [7] and in experiment [8]. Besides, the compound was called inactive in [9], in [10], in [15], in experiment [11], in [16] and in experiment [13]. In addition, in experiment [14], the compound was called inactive. Further, the AC50 in [2] is 32.7 µM (active).

With `CCON=C(CC)C1=C(O)CC(c2c(C)cc(C)cc2C)CC1=O` (stereo unspecified), the outcome in [1], in experiment [3], in experiment [4], in [5], in experiment [6] and in experiment [7] was inactive. In addition, the call in experiment [8], in experiment [9], in [10], in experiment [15], in [12] and in experiment [13] was inactive. Also, in experiment [2], the AC50 is 34.9 µM (active).

Regarding `N#Cc1cc(Br)c(O)c(Br)c1`, the compound was classed as inactive in [1], in experiment [4], in experiment [5], in [7], in experiment [8] and in [9]. Also, the call in experiment [10], in experiment [12] and in [16] was inactive. Also, the AC50 in experiment [2] is 18.4 µM (active); in [3], 50 µM (active); in [13] it was 31.6 µM (active).

With `COc1nc(C)nc(NC(=O)NS(=O)(=O)c2ccccc2CCC(F)(F)F)n1`, the compound was called inactive in [1], in experiment [3], in experiment [4], in [5], in experiment [6] and in experiment [7]. The compound was classed as inactive in [8], in experiment [9], in experiment [10], in experiment [15], in [11] and in [12]. Besides, the outcome in [16], in experiment [13], in experiment [17] and in experiment [14] was inactive. Besides, in experiment [2], the AC50 is 18.9 µM (active) and 50 µM (active) and 33.4 µM (active).

In the case of `O=C(O)COc1nc(Cl)c(Cl)cc1Cl`, the call in [1], in experiment [3], in experiment [4], in [5], in experiment [6] and in experiment [7] was inactive. For the same compound, the outcome in [8], in experiment [9], in [10], in experiment [15], in [12] and in [13] was inactive. The AC50 in experiment [2] was 59.9 µM (active).

For the compound `Cc1c(F)c(F)c(COC(=O)C2C(/C=C(\Cl)C(F)(F)F)C2(C)C)c(F)c1F` (stereo unspecified), the compound was classed as inactive in experiment [1], in experiment [4], in [5], in experiment [7], in [18] and in experiment [8]. The outcome in experiment [9], in experiment [10], in experiment [13] and in [14] was inactive. In addition, the AC50 is 13.8 µM (active) in [2], 18 µM (active) in [15] and 50 µM (active) in [12].
